Results reported in PubChem BioAssay AID1159580 (chemical genetic matrix, 2015).
Several values for one entry are separate records, joined by “and”; a condition that tells them apart may be missing. Equal values may be shown once. Hit rate of the full screen: of about 5,500 compounds, about 2,000 (36%) were called active. Roughly 18% stayed inconclusive and do not appear here. No stated cut-off is given here; in the data, active means normalized growth mostly below about 0.91 (no sharp cut-off); inconclusive means no clear call, values can overlap the other calls; inactive means mostly above about 0.92. Some of the results follow.

Assay: chemical genetic growth profiling, strain panel (AID 1159580);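 further: tested at 20 µM; growth read once vehicle control cultures reached saturation at 30 °C; 1 = growth at the plate median or of vehicle wells; lower values mean less growth of the strain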
Settings: S. cerevisiae deletion strains, growth OD

Measured: normalized growth

C[C@@H]1CCC2[C@](C)(CO)[C@@H](O)CC[C@]2(C)[C@@]12CC[C@@](CO)(CCO)O2 (stereo partly specified)
inactive: locus YAL021C, strain ccr4, active compounds read low 0.991 | locus YAL026C, strain drs2, active compounds read low 0.985 | locus YAL030W, strain snc1, active compounds read low 0.987 | locus YBL061C, strain skt5, active compounds read low 0.967 | locus YBR009C, strain hhf1, active compounds read low 0.977 | locus YBR021W, strain FUR4, active compounds read low 0.998 | locus YBR023C, strain chs3, active compounds read low 0.983 | locus YBR171W, strain sec66, active compounds read low 0.965 | locus YBR229C, strain ROT2, active compounds read low 0.997 | locus YBR231C, strain swc5, active compounds read low 0.997 | locus YBR279W, strain paf1, active compounds read low 0.991 | locus YCL011C, strain gbp2, active compounds read low 0.994 | locus YCL016C, strain dcc1, active compounds read low 0.989 | locus YCL029C, strain bik1, active compounds read low 0.986 | locus YCL061C, strain MRC1, active compounds read low 0.975 | locus YCL069W, strain vba3, active compounds read low 0.979 | locus YCR088W, strain abp1, active compounds read low 0.979 | locus YDL005C, strain med2, active compounds read low 0.972 | locus YDL035C, strain GPR1, active compounds read low 1.02 | locus YDL040C, strain nat1, active compounds read low 0.972 | locus YDL074C, strain BRE1, active compounds read low 1 | locus YDL101C, strain DUN1, active compounds read low 1 | locus YDL134C, strain PPH21, active compounds read low 1.04 | locus YDL185W, strain tfp1, active compounds read low 0.987 | locus YDL192W, strain arf1, active compounds read low 0.994 | locus YDR001C, strain nth1, active compounds read low 0.986 | locus YDR069C, strain doa4, active compounds read low 0.963 | locus YDR101C, strain arx1, active compounds read low 0.995 | locus YDR137W, strain rgp1, active compounds read low 1.01 | locus YDR159W, strain sac3, active compounds read low 0.933 | locus YDR162C, strain NBP2, active compounds read low 1.06 | locus YDR195W, strain ref2 0.959 | locus YDR297W, strain sur2, active compounds read low 0.996 | locus YDR318W, strain mcm21, active compounds read low 0.994 | locus YDR334W, strain swr1, active compounds read low 0.976 | locus YDR335W, strain msn5, active compounds read low 0.978 | locus YDR388W, active compounds read low 0.974 | locus YDR392W, strain spt3, active compounds read low 0.975 | locus YDR502C, strain sam2, active compounds read low 1.01 | locus YEL003W, strain gim4, active compounds read low 0.974 | locus YEL037C, strain rad23, active compounds read low 0.968 | locus YEL061C, strain CIN8 (second series), active compounds read low 0.98 | locus YEL061C, strain CIN8, active compounds read low 1.01 | locus YER015W, strain faa2, active compounds read low 0.99 | locus YER016W, strain bim1, active compounds read low 0.981 | locus YER110C, active compounds read low 0.983 | locus YER111C, strain swi4, active compounds read low 0.959 | locus YER155C, strain BEM2 (second series), active compounds read low 0.958 | locus YER155C, strain BEM2, active compounds read low 0.993 | locus YER167W, strain BCK2, active compounds read low 1 | locus YFR010W, strain ubp6, active compounds read low 0.957 | locus YGL078C, strain dbp3, active compounds read low 0.985 | locus YGL086W, strain mad1, active compounds read low 1.03 | locus YGL167C, strain pmr1, active compounds read low 0.976 | locus YGL173C, strain kem1, active compounds read low 0.979 | locus YGL227W, strain vid30, active compounds read low 0.978 | locus YGL240W, strain doc1, active compounds read low 0.966 | locus YGL248W, strain PDE1, active compounds read low 1 | locus YGL253W, strain hxk2, active compounds read low 0.944 | locus YGR078C, strain PAC10, active compounds read low 1.03 | locus YGR135W, strain pre9, active compounds read low 0.983 | locus YGR229C, strain SMI1, active compounds read low 1.04 | locus YGR252W, strain gcn5, active compounds read low 1.02 | locus YHR013C, strain ard1, active compounds read low 0.959 | locus YHR027C, strain rpn1, active compounds read low 0.983 | locus YHR030C, strain SLT2, active compounds read low 1 and 0.991 | locus YHR079C, strain IRE1 (second series), active compounds read low 0.981 | locus YHR079C, strain IRE1, active compounds read low 0.99 | locus YHR094C, strain hxt1, active compounds read low 0.982 | locus YHR129C, strain ARP1, active compounds read low 1 | locus YHR142W, strain chs7, active compounds read low 0.977 | locus YHR200W, strain rpn10, active compounds read low 0.985 | locus YIL066C, strain RNR3, active compounds read low 1.02 | locus YIL073C, strain SPO22, active compounds read low 0.979 | locus YIL125W, strain kgd1, active compounds read low 0.975 | locus YIR030C, strain dcg1, active compounds read low 0.991 | locus YJL092W, strain hpr5, active compounds read low 0.977 | locus YJL095W, strain BCK1 (second series), active compounds read low 0.983 | locus YJL095W, strain BCK1, active compounds read low 1.04 and 0.955 | locus YJL115W, strain asf1, active compounds read low 0.986 | locus YJL129C, strain trk1, active compounds read low 0.966 | locus YJL134W, strain LCB3, active compounds read low 0.991 | locus YJL154C, strain vps35, active compounds read low 0.982 | locus YJL164C, strain tpk1, active compounds read low 1 | locus YJL166W, strain qcr8, active compounds read low 0.98 | locus YJL168C, strain set2, active compounds read low 0.989 | locus YJL187C, strain SWE1 (second series), active compounds read low 1 | locus YJL187C, strain SWE1, active compounds read low 0.981 | locus YJR043C, strain POL32, active compounds read low 1.04 | locus YJR066W, strain TOR1, active compounds read low 0.976 | locus YJR075W, strain HOC1, active compounds read low 1.04 | locus YKL009W, strain mrt4, active compounds read low 0.976 | locus YKL068W, active compounds read low 0.986 | locus YKL085W, strain MDH1 (second series), active compounds read low 0.99 | locus YKL085W, strain MDH1, active compounds read low 0.99 | locus YKL160W, strain elf1, active compounds read low 0.988 | locus YKR001C, strain vps1, active compounds read low 1.01 | locus YKR026C, strain gcn3, active compounds read low 0.978 | locus YKR091W, strain srl3, active compounds read low 0.988 | locus YLL001W, strain dnm1, active compounds read low 0.991 | locus YLL026W, active compounds read low 0.982 | locus YLL041C, strain sdh2, active compounds read low 0.977 | locus YLR027C, strain aat2, active compounds read low 0.98 | locus YLR039C, strain RIC1, active compounds read low 1.09 | locus YLR058C, strain SHM2, active compounds read low 1 | locus YLR102C, strain apc9, active compounds read low 0.977 | locus YLR113W, strain HOG1, active compounds read low 0.991 | locus YLR221C, strain rsa3, active compounds read low 0.953 | locus YLR258W, strain gsy2, active compounds read low 0.969 | locus YLR262C, strain YPT6 (second series), active compounds read low 1.01 | locus YLR262C, strain YPT6, active compounds read low 1.09 | locus YLR268W, strain sec22, active compounds read low 0.996 | locus YLR320W, strain mms22, active compounds read low 0.971 | locus YLR330W, strain CHS5, active compounds read low 0.995 | locus YLR342W, strain FKS1 (second series), active compounds read low 0.995 | locus YLR342W, strain FKS1, active compounds read low 0.969 | locus YLR357W, strain rsc2, active compounds read low 0.95 | locus YLR370C, strain arc18, active compounds read low 0.977 | locus YLR371W, strain rom2, active compounds read low 0.982 | locus YLR384C, strain iki3, active compounds read low 0.974 | locus YLR418C, strain cdc73, active compounds read low 1.03 | locus YML016C, strain PPZ1, active compounds read low 0.997 | locus YML032C, strain rad52, active compounds read low 0.97 | locus YML120C, strain ndi1, active compounds read low 0.992 | locus YML124C, strain tub3, active compounds read low 0.993 | locus YMR058W, strain fet3, active compounds read low 0.973 | locus YMR078C, strain ctf18, active compounds read low 1 | locus YMR125W, strain sto1, active compounds read low 0.982 | locus YMR129W, active compounds read low 0.986 | locus YMR205C, strain PFK2, active compounds read low 1.01 | locus YMR223W, strain ubp8, active compounds read low 1 | locus YMR231W, strain pep5, active compounds read low 0.951 | locus YMR307W, strain GAS1, active compounds read low 1.15 | locus YNL067W, strain RPL9B, active compounds read low 1.03 | locus YNL071W, strain lat1, active compounds read low 0.989 | locus YNL153C, strain GIM3, active compounds read low 1.04 | locus YNL183C, strain NPR1, active compounds read low 0.977 | locus YNL209W, strain ssb2, active compounds read low 0.992 | locus YNL233W, strain BNI4, active compounds read low 1.02 | locus YNL248C, strain rpa49, active compounds read low 0.976 | locus YNL250W, strain rad50, active compounds read low 0.985 | locus YNL271C, strain bni1, active compounds read low 1.01 | locus YNL298W, strain CLA4, active compounds read low 0.968 | locus YNL307C, strain MCK1, active compounds read low 0.982 | locus YNL322C, strain KRE1 (second series), active compounds read low 1 | locus YNL322C, strain KRE1, active compounds read low 1.01 | locus YNR049C, strain mso1, active compounds read low 0.971 | locus YNR052C, strain pop2, active compounds read low 0.983 | locus YOL012C, strain htz1 1.2 | locus YOL147C, strain pex11, active compounds read low 0.989 | locus YOR001W, strain rrp6, active compounds read low 0.956 | locus YOR061W, strain CKA2, active compounds read low 1 | locus YOR069W, strain VPS5, active compounds read low 0.991 | locus YOR070C, strain gyp1, active compounds read low 0.973 | locus YOR080W, strain dia2, active compounds read low 0.972 | locus YOR083W, strain WHI5, active compounds read low 1 | locus YOR106W, strain vam3, active compounds read low 1.03 | locus YOR136W, strain idh2, active compounds read low 0.984 | locus YOR144C, strain elg1, active compounds read low 0.999 | locus YOR184W, strain ser1, active compounds read low 1.02 | locus YOR231W, strain MKK1, active compounds read low 1 | locus YOR265W, strain rbl2, active compounds read low 0.996 | locus YOR270C, strain vph1, active compounds read low 0.971 | locus YOR290C, strain snf2, active compounds read low 0.967 | locus YOR316C, strain cot1, active compounds read low 0.975 | locus YPL051W, strain arl3, active compounds read low 0.965 | locus YPL078C, strain atp4, active compounds read low 0.995 | locus YPL106C, strain sse1, active compounds read low 0.987 | locus YPL240C, strain hsp82, active compounds read low 0.981 | locus YPL241C, strain CIN2, active compounds read low 1.01 | locus YPL256C, strain CLN2, active compounds read low 0.996 | locus YPR119W, strain clb2, active compounds read low 0.997 | locus YPR141C, strain kar3, active compounds read low 0.984 | locus YPR163C, strain tif3, active compounds read low 0.983 | locus YPR167C, strain met16, active compounds read low 1.01 | strain wtn01, active compounds read low 0.98
